Screens as filed in PubChem BioAssay.
SW480 rerep: inducers of DNA re-replication in SW480 colon cancer cells | SW480 DNA re-replication, Hoechst DNA content imaging, 48 h | Potency, µM (top dose mostly 46.1 µM), actives largely listed as activators | 1.8% of 340,000 active; also: nearly all actives have a fitted effect of over 55% in size
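Cells (250 per well) received 23 nL compound or DMSO by pin tool and were kept 48 hr at 37 C, 5% CO2. Nuclei were then stained with Hoechst for 40 min and scanned for DNA content.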
KCNH2 3.1 block: KCNH2 3.1 (human) potassium channel inhibition; 0.95% of 340,000 active; U2OS KCNH2 3.1, thallium flux FluxOr; active compounds read low; AID 720553; activity change, % (tested at about 1.8 µM);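 active = maximum activity change below -70%; inconclusive = maximum activity change from -70% to -50%; inactive = maximum activity change above -50%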;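 also: thallium influx rate constant from kinetic fluorescence after stimulation buffer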
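FluxOr-based Tl+ influx in U2OS cells transduced with KCNH2 3.1 virus; rate constants normalized to DMSO controls.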
MCF10A rereplic: DNA re-replication induction in MCF 10a cells; MCF 10A DNA re-replication, Hoechst nuclear intensity, 48 h; Potency, µM (doses to about 46.1 µM), hits mostly activators; AID 624296; 2.9% of 350,000 active; also: nearly all actives have a fitted effect of over 50% in size
KCNH2 WT inh: blocks the wildtype human KCNH2 potassium channel | Q12809 | U2OS, BacMam KCNH2, thallium flux FluxOr; active compounds read low | activity change, % at 1.84 µM | 0.37% of 340,000 active | AID 720551;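 active = maximum activity change below -70%; inconclusive = maximum activity change between -70% and -50%; inactive = maximum activity change above -50%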
Target sequence (Q12809 whole entry, looked up): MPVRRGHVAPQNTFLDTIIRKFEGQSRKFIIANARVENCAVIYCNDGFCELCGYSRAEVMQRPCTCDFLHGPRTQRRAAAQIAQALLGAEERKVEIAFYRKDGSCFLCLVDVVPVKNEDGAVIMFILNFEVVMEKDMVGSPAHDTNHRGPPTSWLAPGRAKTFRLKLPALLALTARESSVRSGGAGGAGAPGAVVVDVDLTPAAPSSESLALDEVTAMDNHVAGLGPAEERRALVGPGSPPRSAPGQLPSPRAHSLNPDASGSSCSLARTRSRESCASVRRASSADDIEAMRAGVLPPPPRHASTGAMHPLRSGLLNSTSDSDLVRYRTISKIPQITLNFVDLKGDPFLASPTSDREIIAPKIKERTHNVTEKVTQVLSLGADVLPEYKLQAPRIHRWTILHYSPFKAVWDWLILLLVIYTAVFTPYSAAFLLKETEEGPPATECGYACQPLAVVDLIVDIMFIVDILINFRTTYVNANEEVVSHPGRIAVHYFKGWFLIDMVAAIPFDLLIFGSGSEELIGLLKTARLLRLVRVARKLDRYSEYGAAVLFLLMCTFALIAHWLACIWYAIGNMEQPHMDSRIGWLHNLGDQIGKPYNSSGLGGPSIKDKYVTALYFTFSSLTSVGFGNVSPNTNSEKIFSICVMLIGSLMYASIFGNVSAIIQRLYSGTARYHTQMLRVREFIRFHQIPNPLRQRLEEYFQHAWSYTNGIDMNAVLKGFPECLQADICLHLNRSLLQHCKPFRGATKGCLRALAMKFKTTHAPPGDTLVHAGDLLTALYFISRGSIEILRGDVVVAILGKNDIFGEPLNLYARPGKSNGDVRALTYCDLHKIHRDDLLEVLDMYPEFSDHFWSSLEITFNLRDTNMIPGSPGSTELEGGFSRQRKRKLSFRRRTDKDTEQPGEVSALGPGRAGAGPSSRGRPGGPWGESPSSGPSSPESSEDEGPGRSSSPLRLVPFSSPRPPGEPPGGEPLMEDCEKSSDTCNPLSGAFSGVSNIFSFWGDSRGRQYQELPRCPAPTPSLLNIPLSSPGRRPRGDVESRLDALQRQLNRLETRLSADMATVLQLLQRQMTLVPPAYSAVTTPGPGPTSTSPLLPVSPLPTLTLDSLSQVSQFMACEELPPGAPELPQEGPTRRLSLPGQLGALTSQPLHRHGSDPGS
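U2OS cells were transduced with wild-type KCNH2 virus (2.03 x 10^8 / mL) for 4 h at room temperature, then cultured overnight at 37 C. Thallium flux was read with FluxOr dye. Rate constants were normalized to DMSO controls.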
KB-V1 MDR tox: kills drug-selected multidrug resistant KB-V1 cells; KB-V1 MDR cells viability, CellTiter-Glo, 72 h; Potency, µM (titrated, usually from 46.1 µM), usual class: cytotoxic; 3.4% of 400,000 active; AID 1347076; also: nearly all actives have a fitted effect of over 60% in size
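Readout: CellTiter-Glo luminescence, 10 min after addition. Cells: KB-V1 MDR subline, 72 h at 37 degrees C with compound. Analysis: corrected, normalized data fitted to concentration-effect curves.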
KB-3-1 tox: kills parental KB-3-1 adenocarcinoma cells. KB-3-1 viability, CellTiter-Glo ATP luminescence, 72 h. Potency, µM (highest dose often 46.1 µM), usual class: cytotoxic. 1.4% of 400,000 active. AID 1347075; also: nearly all actives have a fitted effect of over 60% in size
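Using CellTiter-Glo luminescence, growth of non-resistant KB-3-1 adenocarcinoma cells is assessed 72 h after pin-tool compound addition at 37 °C. Normalized responses across the concentration series yield fitted curves.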
Large screens that a line does not name were inactive. A selection: hits, their analogues and other compounds. The true share with any hit is near 7.6%. Unless noted, calls follow the shape of the dose curve; as a rule, active = well fitted curve in the direction sought with a large enough effect; inconclusive = small, poorly fitted or top-dose-only effect, or another doubt; inactive = no such curve, though single readings can be large; an effect the other way counts as inactive or inconclusive.

O=C(NCc1ccc(Cl)cc1)c1cccc2c1C(=O)N(CC1CCCO1)C2 (stereo unspecified)	KB-V1 MDR tox inconclusive
CCC(c1nnc(SCC(=O)Nc2nnc(-c3ccccc3)o2)n1Cc1ccccc1)N(C)C (stereo unspecified)	KB-V1 MDR tox 23µM
CCCCC(=O)NC(NC(=S)N1CCOCC1)C(Cl)(Cl)Cl (stereo unspecified)	none
CCCCOc1ccc(CSC2=NCCN2)cc1[N+](=O)[O-]	SW480 rerep inconclusive, KCNH2 3.1 block inconclusive, MCF10A rereplic 21µM, KB-V1 MDR tox inconclusive, KB-3-1 tox inconclusive
O=C(NCC1CCCO1)C1CC(=O)N(C2CCCC2)C1 (stereo unspecified)	KB-3-1 tox inconclusive
Cc1nn(C)c(C)c1CNC(=O)c1nn2c(c1Cl)NC(c1cccs1)CC2C(F)(F)F (stereo unspecified)	KB-V1 MDR tox 9.2µM, KB-3-1 tox inconclusive
Cc1ccc(Nc2cc(C)nc3nc(Cc4ccc(Cl)cc4)nn23)cc1	none (no result: SW480 rerep, KCNH2 3.1 block, MCF10A rereplic, KCNH2 WT inh)
Cc1ccc(S(=O)(=O)N2CCN(c3ncnc4scc(-c5ccccc5)c34)CC2)cc1	MCF10A rereplic inconclusive, KB-V1 MDR tox 7.3µM, KB-3-1 tox inconclusive
COc1ccc2c(CN(C)Cc3ccccc3)cc(=O)oc2c1	none (no result: SW480 rerep, KCNH2 3.1 block, MCF10A rereplic, KCNH2 WT inh)
COc1ccc2cc(C)c3nnc(SCC(=O)Nc4nc(-c5ccccc5)cs4)n3c2c1	none
O=C(Nc1ccc2nc3n(c(=O)c2c1)CCCC3)c1cc([N+](=O)[O-])ccc1F	SW480 rerep 15µM, MCF10A rereplic 15µM, KB-V1 MDR tox 16µM
Cc1cc(NC(=O)NC(=O)c2ccccc2NC(=O)CN)ccc1Oc1ncc(Br)cn1	SW480 rerep 2.9µM, MCF10A rereplic inconclusive, KB-V1 MDR tox inconclusive, KB-3-1 tox 1.2µM
CCC(=O)N1CCN(c2ccc(NC(=O)c3cc4ccccc4o3)cc2Cl)CC1	KCNH2 3.1 block -88, MCF10A rereplic inconclusive, KB-V1 MDR tox 9.2µM, KB-3-1 tox inconclusive
N#Cc1ccc(CN2CCN(CC(=O)NCCc3ccc(Cl)cc3Cl)CC2)cc1	SW480 rerep inconclusive, KCNH2 3.1 block -80.2, MCF10A rereplic inconclusive, KCNH2 WT inh -78.6, KB-V1 MDR tox 18.4µM
CCOc1ccc(/C=N/OCC(=O)Nc2cc(S(=O)(=O)N3CCOCC3)ccc2OC)cc1	none
CC(C(=O)Nc1ccccc1-c1ccccc1)N1CCN(S(=O)(=O)c2ccccc2)CC1 (stereo unspecified)	MCF10A rereplic inconclusive, KB-V1 MDR tox 2.9µM
O=C(NC(NC(=S)N1CCOCC1)C(Cl)(Cl)Cl)c1ccc(Cl)cc1 (stereo unspecified)	KB-V1 MDR tox 13µM
CCOC(=O)N1CCN(C(=S)Nc2cccc(C)c2)CC1	KB-V1 MDR tox 18.4µM
CC1(C)Cc2c(sc(NC(=O)COc3ccc(Cl)cc3Cl)c2C(N)=O)C(C)(C)N1	SW480 rerep inconclusive, MCF10A rereplic 23µM
C[C@H]1CN([C@@H](C)CO)C(=O)c2cccc(NC(=O)C3CC3)c2O[C@H]1CN(C)Cc1ccncc1	SW480 rerep inconclusive
CCN1CCN(c2ncc(C(=O)Nc3ccccc3C(=O)OC)c3ccccc23)CC1	SW480 rerep inconclusive, MCF10A rereplic inconclusive, KB-V1 MDR tox inconclusive, KB-3-1 tox inconclusive
CCOc1ccc(-c2noc(-c3ccncc3)n2)cc1OCC	none
CC(=O)N1NC(=Nc2ccccc2)SC1(C)C	KB-V1 MDR tox 18µM
CC(C)CCNC(=O)CSc1nc2ccccc2nc1Cc1ccccc1	none (no result: SW480 rerep, KCNH2 3.1 block, MCF10A rereplic, KCNH2 WT inh)
O=C(Nc1nc2ccc(S(=O)(=O)N3CCCCC3)cc2s1)C1CCCO1 (stereo unspecified)	SW480 rerep inconclusive, KB-3-1 tox inconclusive
CCCCn1c(SCc2nc(N)nc(N3CCCCC3)n2)nc2c1c(=O)n(C)c(=O)n2C	SW480 rerep inconclusive, KB-V1 MDR tox 8.2µM
c1ccc(CCN2CCN(c3ncnc4c3cnn4-c3ccccc3)CC2)cc1	MCF10A rereplic inconclusive, KB-3-1 tox inconclusive
COc1ccc(CCNC(=O)CSc2nnc(-c3ccccc3)o2)cc1OC	KB-V1 MDR tox 20.6µM
O=C(Nc1ccc(NC(=O)c2cc3ccccc3o2)cc1)c1ccco1	KCNH2 3.1 block -75, KB-V1 MDR tox inconclusive
Cc1cccc(NC(=O)c2ccccc2O)c1C	KB-V1 MDR tox 16µM
O=C(CSc1ccc2c(c1)OCCO2)NCCN1C(=O)CSC1=O	KB-V1 MDR tox inconclusive
CC(C)Cc1nnc(NC(=O)C2CCN(C(=O)c3ccc(F)cc3)CC2)s1	none
O=C(N/N=C/c1ccccc1O)NC12CC3CC(CC(C3)C1)C2	MCF10A rereplic inconclusive
CCOc1ccc2nc(/N=C/c3c(C)[nH]n(-c4ccccc4)c3=O)sc2c1	SW480 rerep 2.9µM, KB-V1 MDR tox inconclusive, KB-3-1 tox inconclusive
COC(=O)c1sc2nc(CSc3ccc(Br)cc3)[nH]c(=O)c2c1C	MCF10A rereplic 15µM
CCC1(C)Cc2c(sc3nnn(CC(=O)Nc4ccccc4)c(=O)c23)CO1 (stereo unspecified)	KB-V1 MDR tox 7.3µM
CCC(C)(C)NC(=O)C(c1ccco1)N(C(=O)c1csnn1)c1cccc(F)c1 (stereo unspecified)	KB-V1 MDR tox 16µM
COc1ccc(Br)cc1C1NC(c2ccc3c(c2)OCO3)=CC(c2ccccc2O)N1 (stereo unspecified)	KB-V1 MDR tox inconclusive (no result: SW480 rerep, KCNH2 3.1 block, MCF10A rereplic, KCNH2 WT inh)
CCOc1ccccc1NC(=O)CSc1nc2c(c(=O)[nH]1)CCC2	none (no result: SW480 rerep, KCNH2 3.1 block, MCF10A rereplic, KCNH2 WT inh)
Cc1cc(NC(=O)c2cccc(S(=O)(=O)N(C)C)c2)n(-c2ccccn2)n1	MCF10A rereplic inconclusive, KB-V1 MDR tox 9.2µM
CCN(CC)S(=O)(=O)c1cccc(-c2nnc(SCCOc3ccc(Cl)cc3)o2)c1	KB-V1 MDR tox inconclusive, KB-3-1 tox inconclusive
Nc1c(C(=O)NC2CC2)c2nc3ccccc3nc2n1-c1ccc2c(c1)OCO2	SW480 rerep inconclusive, MCF10A rereplic 2.91µM
COc1ccccc1-c1cnc(C(O)c2ccc(C)cc2C)[nH]1 (stereo unspecified)	KB-V1 MDR tox inconclusive (no result: SW480 rerep, KCNH2 3.1 block, MCF10A rereplic, KCNH2 WT inh)
Cn1nnc2c(N3CCN(c4ccc(F)cc4)CC3)ncnc21	none (no result: SW480 rerep, KCNH2 3.1 block, MCF10A rereplic, KCNH2 WT inh)
COc1ccc2oc(C(=O)OCC(=O)N3CCCCC3C)c(C)c2c1 (stereo unspecified)	KCNH2 3.1 block inconclusive, KB-V1 MDR tox 21µM
COc1ccc(-n2cnnc2SCC(=O)NC2CCCCC2)cc1	KB-V1 MDR tox 23µM
Cc1cccc(NC(=S)NNC(=O)c2cc3c(s2)CCC(C)C3)c1C (stereo unspecified)	MCF10A rereplic 16.4µM, KB-V1 MDR tox inconclusive
CN(C)c1ccc(S(=O)(=O)NCC(=O)NCCC2=CCCCC2)cc1[N+](=O)[O-]	KB-V1 MDR tox 18.4µM
COC(=O)c1ccc(CNCC(=O)Nc2ccc(C(=O)OC)cc2)cc1	MCF10A rereplic 16µM
CN1CCN(C(=O)CCNC(=O)Cn2ccc3ccccc3c2=O)CC1	none
CC(C)(O)C#Cc1ccc(C(=O)N2CCCC(CNS(=O)(=O)c3cccs3)C2)o1 (stereo unspecified)	SW480 rerep 21µM
C#CCOc1ccc(C2C3=C(CCCC3=O)N(CC(=O)O)C3=C2C(=O)CCC3)cc1Br	SW480 rerep inconclusive
O=c1[nH]c(=S)[nH]cc1Oc1ccc(Br)cc1Br	KB-V1 MDR tox inconclusive
COc1cccc(-c2nnc3sc(C4CCCCC4)nn23)c1	MCF10A rereplic inconclusive, KB-V1 MDR tox 3.7µM, KB-3-1 tox inconclusive
Cc1sc2nc(CN3CCCC3)nc(N3CCN(S(=O)(=O)c4ccccc4)CC3)c2c1C	none
